Seven molecules from PubChem BioAssay (EPA / NIEHS) can be followed below.

Active and inactive are the calls of the source. How the source made its calls: active means hit-call score of the fitted dose curve at least 0.9, where 1 is the maximum; inactive means score below 0.9.

A short description of experiment [1]: ATG_GRE_CIS: Attagene CIS-FACTORIAL HepG2 Assay for human Glucocorticoid Response Elements (GRE) (AID 2282947). The settings on record: HepG2 GRE cis-reporter, Attagene multiplex mRNA; actives raise or lower the signal. The essentials:
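Multiplexed cis-reporter mRNA induction, HepG2, 24 h post-dose. RT-PCR, FAM-labelled, HpaI-digested amplicons by CE. Bidirectional fit vs DMSO.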

Experiment [2] can be described thus: ATG_ISRE_CIS: Attagene CIS-FACTORIAL HepG2 Assay for human Interferon Regulatory Factor 1 (IRF1) binding to an Interferon-Stimulated Response Element (ISRE) (AID 2282948). The settings on record: HepG2 ISRE cis-reporter (Attagene), mRNA transcription readout; actives raise or lower the signal. A digest of the protocol:
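Multiplexed mRNA reporter readout in human liver HepG2 cells: cis-element-driven reporters transfected, compound added for 24 h, transcripts amplified, fluorescently labelled and sized by capillary electrophoresis; curve fitting bidirectional against DMSO.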

A short description of experiment [3]: ATG_M_32_CIS: Attagene CIS-FACTORIAL HepG2 Assay for M32 Transcription Factor (Internal Marker) (AID 2282949).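 Further: background control marker of the multiplexed CIS panel rather than a real target.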 To be noted: HepG2 Attagene cis-factorial M32 reporter, mRNA; actives raise or lower the signal. The essentials: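 Transient MRTU transfection of HepG2; 24 h compound treatment; TriZol RNA, oligo(dT) RT, reporter PCR, 6-FAM primer extension, HpaI cut, CE. Gain/loss of signal vs DMSO.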

Experiment [4] is described as follows: ATG_M_06_CIS: Attagene CIS-FACTORIAL HepG2 Assay for M06 Transcription Factor (Internal Marker) (AID 2282950). The settings on record: HepG2 Attagene CIS-FACTORIAL M06 internal marker reporter; actives raise or lower the signal. A digest of the protocol: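 Terse: HepG2, transient MRTU transfection (FuGene 6), 24 h dosing; total RNA, oligo(dT) RT, PCR, FAM label, HpaI cut, capillary electrophoresis; bidirectional fit vs DMSO baseline; background-control endpoint.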

Experiment [5] has as its target Hypoxia-inducible factor 1-alpha (Homo sapiens) (UniProt Q16665). Put plainly: ATG_HIF1a_CIS: Attagene CIS-FACTORIAL HepG2 Assay for human Hypoxia Inducible Factor 1 (HIF1A) (AID 2282951). The settings on record: HepG2 Attagene cis-factorial HIF1a reporter transcription; actives raise or lower the signal. A digest of the protocol:
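Dosed 24 h, transfected HepG2 cells yielded total RNA whose reporter transcripts were RT-PCR-amplified and sized by capillary electrophoresis using fluorescent labelling; DMSO defined baseline, with gain and loss of signal both fitted.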

The target in experiment [6] is Hepatocyte nuclear factor 6 (Homo sapiens) (UniProt Q9UBC0). Description: ATG_HNF6_CIS: Attagene CIS-FACTORIAL HepG2 Assay for human Hepatocyte Nuclear Factor 6 (HNF6) (AID 2282952). To be noted: HepG2 Attagene cis-factorial HNF6 reporter transcription; actives raise or lower the signal. A digest of the protocol:
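Endogenous factor activity read in transiently transfected HepG2 via promoter-regulated reporter transcripts. RNA harvested 24 h post-dosing, reverse-transcribed, PCR-amplified, FAM-labelled, HpaI-digested and resolved by capillary electrophoresis; fitted in both directions against DMSO.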

Experiment [7] has as its target Heat shock factor protein 1 (Homo sapiens) (UniProt Q00613). Description: ATG_HSE_CIS: Attagene CIS-FACTORIAL HepG2 Assay for human Heat Shock Transcription Factor 1 (HSE) (AID 2282953). To be noted: HepG2 HSE cis-reporter, Attagene RNA transcription; actives raise or lower the signal. The essentials: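 Read-out: fluorescence of reporter-specific RT-PCR fragments separated by capillary electrophoresis. HepG2 carrying transfected cis-element reporter units; 24 h dosing; activity fitted in both directions relative to DMSO baseline.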

The nature of experiment [8]: ATG_MRE_CIS: Attagene CIS-FACTORIAL HepG2 Assay for human Metal Responsive Element (MRE) (AID 2282954). To be noted: HepG2 MRE cis-reporter transcription, Attagene multiplex; actives raise or lower the signal. The essentials:
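Multiplexed cis-reporter assay in human HepG2 liver cells, 24 h incubation with test chemical. Reporter transcripts measured by RT-PCR and capillary electrophoresis; values from bidirectional curve fitting versus DMSO.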

Experiment [9] can be described thus: ATG_PBREM_CIS: Attagene CIS-FACTORIAL HepG2 Assay for human Phenobarbital-responsive Enhancer Module (PBREM) (AID 2282955). The settings on record: HepG2 PBREM cis-reporter, Attagene multiplexed transcription; actives raise or lower the signal. The essentials: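 Transfected liver-derived HepG2 cells exposed 24 h; PBREM reporter transcript quantified via RT-PCR and capillary electrophoresis, with activity in either direction referenced to DMSO.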

Experiment [10] concerns the target Paired box protein Pax-6 (Homo sapiens) (UniProt P26367). Description: ATG_Pax6_CIS: Attagene CIS-FACTORIAL HepG2 Assay for human Paired Box 6 (PAX6) (AID 2282956). The settings on record: HepG2 CIS-FACTORIAL PAX6 reporter transcription, RNA readout; actives raise or lower the signal. The essentials:
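Fluorescent RT-PCR products separated by capillary electrophoresis report PAX6-linked promoter mRNA in HepG2 cells 24 h post-dose. Curves fitted bidirectionally, DMSO as negative control.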

A short description of experiment [11]: ATG_PXRE_CIS: Attagene CIS-FACTORIAL HepG2 Assay for human Pregnane X Receptor Element (PXRE) (AID 2282957). To be noted: HepG2 Attagene CIS-FACTORIAL PXRE reporter, mRNA; actives raise or lower the signal. The essentials: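 Reporter transcripts under endogenous PXR-responsive cis-regulation quantified from total RNA of transfected HepG2 cells 24 h post-dosing, via RT-PCR with fluorescent primer extension and capillary electrophoresis. Gain or loss of signal fitted against DMSO baseline.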

Experiment [12] in a line: ATG_PPRE_CIS: Attagene CIS-FACTORIAL HepG2 Assay for human Peroxisome Proliferator-activated Response Element (PPRE) (AID 2282958). To be noted: HepG2 PPRE cis-element reporter, Attagene transcription factor profiling; actives raise or lower the signal. A digest of the protocol:
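Measured endpoint: PPRE-controlled reporter mRNA, detected by RT-PCR and capillary electrophoresis fluorescence, from transiently transfected HepG2 cells 24 h after dosing. Curves fitted in both directions using DMSO baseline.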

Experiment [13] in a line: ATG_Sox_CIS: Attagene CIS-FACTORIAL HepG2 Assay for human SRY-box transcription factor (SOX) (AID 2282960). To be noted: HepG2 Attagene cis-factorial SOX reporter, mRNA; actives raise or lower the signal. The essentials:
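Gain- or loss-of-signal endpoint, fitted bidirectionally with DMSO as negative control. Based on reporter mRNA from transfected HepG2 cells harvested 24 h post-treatment and quantified via RT-PCR and capillary electrophoresis.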

For experiment [14], the target named is Transcription factor Sp1 (Homo sapiens) (UniProt P08047). Description: ATG_Sp1_CIS: Attagene CIS-FACTORIAL HepG2 Assay for human Specificity Protein 1 (Sp1) (AID 2282961). The settings on record: HepG2 Sp1 cis-reporter transcription, actives raise or lower the signal. The essentials:
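Endpoint reflects endogenous Sp1 transcriptional activity, not an exogenous fusion protein: HepG2 cells with transfected cis-regulated reporters, 24 h dosing, RT-PCR/capillary electrophoresis mRNA read-out, DMSO-normalised bidirectional fit.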

Experiment [15] is described as follows: ATG_SREBP_CIS: Attagene CIS-FACTORIAL HepG2 Assay for human Sterol Regulatory Element Binding (SREBP) (AID 2282962). The settings on record: HepG2 Attagene cis-factorial SREBP reporter, mRNA; actives raise or lower the signal. The essentials:
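Endogenous factor activity is measured in HepG2 through multiplexed reporter units under cis-element control. Following a 24 h incubation, reporter transcripts are reverse-transcribed, PCR-amplified and sized by capillary electrophoresis; activity is fitted in both directions relative to DMSO.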

Experiment [16] can be described thus: ATG_TA_CIS: Attagene CIS-FACTORIAL HepG2 Assay for human TA Basal Promoter (AID 2282964). The settings on record: HepG2 Attagene CIS-factorial TA basal promoter reporter; actives raise or lower the signal. The essentials: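 Transfected HepG2, 24 h compound exposure; RNA → RT-PCR → FAM primer extension → HpaI cut → CE fluorescence. Gain/loss-of-signal fitted against DMSO negative control. Background-control readout.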

Experiment [17] can be described thus: ATG_TCF_b_cat_CIS: Attagene CIS-FACTORIAL HepG2 Assay for human T-Cell-Factor with beta-catenin (TCF/b-cat) (AID 2282965). To be noted: HepG2 TCF/beta-catenin cis-reporter transcription, actives raise or lower the signal. A digest of the protocol:
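Endogenous transcription factor activity is captured through cis-promoter reporter constructs transiently introduced into human HepG2 liver cells. Induced reporter mRNA is measured after 24 h and fitted bidirectionally relative to DMSO.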

The target of experiment [18] is Bile acid receptor (Homo sapiens) (UniProt Q96RI1). Put plainly: ATG_IR1_CIS: Attagene CIS-FACTORIAL HepG2 Assay for human Nuclear Receptor Subfamily 1 Group H Member 4 (NR1H4), IR1 submotif (AID 2282946). To be noted: IR1 reporter transcription, actives raise or lower the signal. The essentials: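 HepG2 cells transiently transfected with multiplexed cis-element reporter units read endogenous transcription factor activity. After 24 h compound exposure, reporter mRNA was quantified by RT-PCR, fluorescent labelling, HpaI digestion and capillary electrophoresis; bidirectional fitting versus DMSO baseline.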
Sequence of Bile acid receptor (Homo sapiens) (Q96RI1 whole entry, looked up): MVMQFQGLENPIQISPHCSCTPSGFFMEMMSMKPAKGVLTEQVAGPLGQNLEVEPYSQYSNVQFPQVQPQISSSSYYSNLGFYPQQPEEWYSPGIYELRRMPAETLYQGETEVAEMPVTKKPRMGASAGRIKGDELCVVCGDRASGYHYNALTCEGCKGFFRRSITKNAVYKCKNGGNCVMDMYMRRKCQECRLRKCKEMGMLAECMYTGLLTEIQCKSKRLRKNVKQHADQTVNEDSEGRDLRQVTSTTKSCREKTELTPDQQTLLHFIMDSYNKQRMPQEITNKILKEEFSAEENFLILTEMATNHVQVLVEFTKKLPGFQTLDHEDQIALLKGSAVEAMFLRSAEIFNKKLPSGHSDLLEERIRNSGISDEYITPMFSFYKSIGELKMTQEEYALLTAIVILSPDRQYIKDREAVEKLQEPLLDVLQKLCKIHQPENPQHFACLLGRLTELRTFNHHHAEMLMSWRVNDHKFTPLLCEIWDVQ

A short description of experiment [19]: ATG_RORE_CIS: Attagene CIS-FACTORIAL HepG2 Assay for human RAR-related Orphan Receptor Element (RORE) (AID 2282959). To be noted: HepG2 Attagene cis-factorial RORE reporter, mRNA; actives raise or lower the signal. A digest of the protocol:
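Transiently transfected HepG2 reporter cells were treated 24 h. Reporter transcripts were detected by RT-PCR and capillary electrophoresis, with bidirectional fitting against DMSO.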

Experiment [20] concerns the target Signal transducer and activator of transcription 3 (Homo sapiens) (UniProt P40763). Put plainly: ATG_STAT3_CIS: Attagene CIS-FACTORIAL HepG2 Assay for human Signal Transducer and Activator of Transcription 3 (STAT3) (AID 2282963). The settings on record: HepG2, Attagene cis-factorial STAT3 reporter transcription; actives raise or lower the signal. A digest of the protocol:
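Cis-factorial format: endogenous transcription factors in HepG2 drive transfected reporter units. After 24 h treatment, reporter RNA was reverse-transcribed, amplified, FAM-labelled and HpaI-digested before CE analysis; activity scored in both directions against DMSO.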

Sequence of Heat shock factor protein 1 (Homo sapiens) (Q00613 whole entry, looked up, the tested form may be a part): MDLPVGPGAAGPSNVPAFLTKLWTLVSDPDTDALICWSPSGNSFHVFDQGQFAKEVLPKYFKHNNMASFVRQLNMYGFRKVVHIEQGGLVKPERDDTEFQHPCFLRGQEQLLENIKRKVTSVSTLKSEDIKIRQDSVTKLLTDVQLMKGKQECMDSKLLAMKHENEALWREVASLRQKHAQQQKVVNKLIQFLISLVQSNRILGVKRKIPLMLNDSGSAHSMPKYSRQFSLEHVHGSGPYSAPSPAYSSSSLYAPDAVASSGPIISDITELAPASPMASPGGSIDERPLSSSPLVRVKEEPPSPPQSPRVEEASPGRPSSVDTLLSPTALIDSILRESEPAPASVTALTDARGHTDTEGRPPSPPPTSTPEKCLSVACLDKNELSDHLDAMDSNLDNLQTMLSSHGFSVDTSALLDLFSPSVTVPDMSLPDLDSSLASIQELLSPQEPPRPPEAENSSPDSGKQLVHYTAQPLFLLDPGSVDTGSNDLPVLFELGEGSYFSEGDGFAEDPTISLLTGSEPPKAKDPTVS
Sequence of Transcription factor Sp1 (Homo sapiens) (P08047 whole entry, looked up, the tested form may be a part): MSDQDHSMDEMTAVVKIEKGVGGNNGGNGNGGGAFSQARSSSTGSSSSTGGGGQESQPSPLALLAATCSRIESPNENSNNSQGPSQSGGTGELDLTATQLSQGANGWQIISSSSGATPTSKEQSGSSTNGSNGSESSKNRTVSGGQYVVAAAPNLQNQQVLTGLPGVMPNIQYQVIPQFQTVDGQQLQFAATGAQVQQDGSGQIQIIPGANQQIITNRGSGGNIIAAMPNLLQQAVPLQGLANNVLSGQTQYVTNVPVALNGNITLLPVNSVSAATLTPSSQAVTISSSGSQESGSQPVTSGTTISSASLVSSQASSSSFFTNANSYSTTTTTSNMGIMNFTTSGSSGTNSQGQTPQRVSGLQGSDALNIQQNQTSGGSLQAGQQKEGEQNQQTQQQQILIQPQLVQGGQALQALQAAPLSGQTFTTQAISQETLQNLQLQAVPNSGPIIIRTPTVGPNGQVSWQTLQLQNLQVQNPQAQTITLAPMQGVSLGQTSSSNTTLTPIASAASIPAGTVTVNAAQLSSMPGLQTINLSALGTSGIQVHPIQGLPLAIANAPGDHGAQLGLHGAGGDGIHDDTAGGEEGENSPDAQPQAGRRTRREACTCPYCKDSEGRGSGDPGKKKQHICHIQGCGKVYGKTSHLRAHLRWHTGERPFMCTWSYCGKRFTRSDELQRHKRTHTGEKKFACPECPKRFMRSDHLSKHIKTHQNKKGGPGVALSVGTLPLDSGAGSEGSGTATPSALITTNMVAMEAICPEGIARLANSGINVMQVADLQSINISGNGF
Sequence of Hepatocyte nuclear factor 6 (Homo sapiens) (Q9UBC0 whole entry, looked up): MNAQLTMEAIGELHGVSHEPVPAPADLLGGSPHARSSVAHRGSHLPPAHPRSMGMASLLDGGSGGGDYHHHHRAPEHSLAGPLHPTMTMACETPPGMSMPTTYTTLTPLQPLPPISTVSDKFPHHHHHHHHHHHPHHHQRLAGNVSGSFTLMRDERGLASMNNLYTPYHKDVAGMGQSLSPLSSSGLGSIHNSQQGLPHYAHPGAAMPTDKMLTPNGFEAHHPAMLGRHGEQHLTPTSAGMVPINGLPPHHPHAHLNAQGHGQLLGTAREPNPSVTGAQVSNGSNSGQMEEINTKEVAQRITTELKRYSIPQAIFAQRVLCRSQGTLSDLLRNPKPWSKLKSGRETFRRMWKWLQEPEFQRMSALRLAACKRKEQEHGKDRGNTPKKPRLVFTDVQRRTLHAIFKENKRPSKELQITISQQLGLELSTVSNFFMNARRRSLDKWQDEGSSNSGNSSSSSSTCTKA
Sequence of Paired box protein Pax-6 (Homo sapiens) (P26367 whole entry, looked up): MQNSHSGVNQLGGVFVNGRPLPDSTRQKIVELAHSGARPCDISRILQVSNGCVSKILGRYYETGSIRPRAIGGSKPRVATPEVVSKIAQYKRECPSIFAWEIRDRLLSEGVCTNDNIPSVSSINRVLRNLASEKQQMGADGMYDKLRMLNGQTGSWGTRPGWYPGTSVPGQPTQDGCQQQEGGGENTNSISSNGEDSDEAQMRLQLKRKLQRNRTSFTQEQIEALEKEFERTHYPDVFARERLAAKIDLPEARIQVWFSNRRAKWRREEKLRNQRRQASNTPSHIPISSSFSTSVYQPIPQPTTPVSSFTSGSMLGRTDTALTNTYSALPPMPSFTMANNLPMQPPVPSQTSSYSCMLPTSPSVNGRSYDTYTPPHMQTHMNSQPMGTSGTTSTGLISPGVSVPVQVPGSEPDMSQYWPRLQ
Sequence of Signal transducer and activator of transcription 3 (Homo sapiens) (P40763 whole entry, looked up): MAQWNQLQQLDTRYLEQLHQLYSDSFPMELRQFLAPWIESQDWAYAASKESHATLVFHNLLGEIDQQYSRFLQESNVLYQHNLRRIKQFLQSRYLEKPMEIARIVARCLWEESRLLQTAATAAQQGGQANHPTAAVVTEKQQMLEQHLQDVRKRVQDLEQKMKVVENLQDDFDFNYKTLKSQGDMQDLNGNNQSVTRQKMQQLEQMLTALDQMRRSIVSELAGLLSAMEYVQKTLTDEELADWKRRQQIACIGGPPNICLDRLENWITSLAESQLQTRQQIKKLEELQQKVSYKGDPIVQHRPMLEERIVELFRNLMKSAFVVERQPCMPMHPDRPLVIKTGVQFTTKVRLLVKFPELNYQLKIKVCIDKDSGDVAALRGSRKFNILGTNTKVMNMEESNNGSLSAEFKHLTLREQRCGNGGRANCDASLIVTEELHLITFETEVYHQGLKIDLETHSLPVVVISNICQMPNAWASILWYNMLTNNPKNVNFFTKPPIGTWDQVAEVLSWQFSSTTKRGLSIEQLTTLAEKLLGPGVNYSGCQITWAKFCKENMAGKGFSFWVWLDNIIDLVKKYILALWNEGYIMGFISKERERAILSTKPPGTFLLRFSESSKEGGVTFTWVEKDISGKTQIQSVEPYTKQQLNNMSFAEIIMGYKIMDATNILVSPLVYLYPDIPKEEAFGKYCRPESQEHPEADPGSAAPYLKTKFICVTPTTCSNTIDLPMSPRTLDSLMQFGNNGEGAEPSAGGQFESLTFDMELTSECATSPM
Sequence of Hypoxia-inducible factor 1-alpha (Homo sapiens) (Q16665 whole entry, looked up): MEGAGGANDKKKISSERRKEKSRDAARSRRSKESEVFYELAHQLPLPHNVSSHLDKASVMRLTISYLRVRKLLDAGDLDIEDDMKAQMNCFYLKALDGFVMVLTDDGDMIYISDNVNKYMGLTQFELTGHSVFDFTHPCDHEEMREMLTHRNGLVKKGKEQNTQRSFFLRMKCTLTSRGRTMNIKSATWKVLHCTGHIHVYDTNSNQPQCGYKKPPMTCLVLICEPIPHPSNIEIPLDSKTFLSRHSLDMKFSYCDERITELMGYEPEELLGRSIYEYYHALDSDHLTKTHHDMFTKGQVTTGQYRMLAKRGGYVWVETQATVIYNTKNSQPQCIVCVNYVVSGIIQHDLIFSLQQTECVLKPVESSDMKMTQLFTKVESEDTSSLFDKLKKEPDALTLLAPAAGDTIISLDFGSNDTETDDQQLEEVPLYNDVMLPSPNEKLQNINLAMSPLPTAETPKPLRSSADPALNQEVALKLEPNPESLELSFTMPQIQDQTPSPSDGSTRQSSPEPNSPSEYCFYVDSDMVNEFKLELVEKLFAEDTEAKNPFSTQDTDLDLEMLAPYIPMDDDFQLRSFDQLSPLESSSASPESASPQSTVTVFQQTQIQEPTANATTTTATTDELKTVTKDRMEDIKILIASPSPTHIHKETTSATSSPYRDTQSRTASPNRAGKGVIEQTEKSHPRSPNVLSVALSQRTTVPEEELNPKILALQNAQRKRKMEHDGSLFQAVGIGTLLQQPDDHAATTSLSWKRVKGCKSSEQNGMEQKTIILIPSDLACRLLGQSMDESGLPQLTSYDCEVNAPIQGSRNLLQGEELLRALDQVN

For the molecule `Oc1ccccc1Cl`, the call in experiment [1], in experiment [2], in experiment [3], in experiment [4], in experiment [5] and in [6] was inactive. Further, the molecule was classed as inactive in experiment [7], in [8], in experiment [9], in [10], in experiment [11] and in experiment [12]. Further, the molecule was classed as inactive in [13], in experiment [14], in experiment [15], in experiment [16] and in experiment [17].

With `CN(C)[C@@H]1C(=O)C(C(N)=O)=C(O)[C@@]2(O)C(=O)C3=C(O)c4c(O)cccc4[C@@](C)(O)[C@H]3C[C@@H]12`, the molecule was called inactive in experiment [18], in experiment [1], in experiment [2], in experiment [3], in [4] and in experiment [6]. Besides, the molecule was classed as inactive in experiment [7], in [8], in experiment [9], in experiment [10], in [12] and in experiment [13]. The molecule was classed as inactive in experiment [14], in experiment [15], in experiment [16] and in experiment [17]. Besides, the AC50 in experiment [11] is 27.6 µM (active).

`CCN(CC)CCO`: the molecule was called inactive in [1], in [2], in experiment [3], in experiment [4], in experiment [5] and in experiment [6]. Besides, the result in [7], in experiment [8], in experiment [9], in experiment [10], in [11] and in [12] was inactive. Moreover, the call in [19], in experiment [13], in [14], in experiment [15], in experiment [16] and in experiment [17] was inactive.

`CC(C)(C)OOC(=O)c1ccccc1`: the molecule was called inactive in [1], in experiment [2], in experiment [3], in experiment [4], in experiment [5] and in experiment [6]. Further, the molecule was called inactive in experiment [7], in experiment [9], in experiment [12], in experiment [19], in [13] and in [14]. Also, the molecule was called inactive in experiment [15], in experiment [20], in experiment [16] and in experiment [17]. For the same molecule, the figures for the AC50 in [8], in experiment [10] and in experiment [11] were 147 µM (active), 149 µM (active) and 100 µM (active), respectively.

In the case of `C1=Cc2cccc3cccc1c23`, the molecule was called inactive in experiment [1], in experiment [2], in [3], in [4], in experiment [5] and in [6]. The result in [7], in [8], in [9], in experiment [12], in experiment [19] and in [13] was inactive. For the same molecule, the outcome in experiment [14], in experiment [15], in experiment [20], in experiment [16] and in experiment [17] was inactive. In addition, the half-maximal activity concentration (AC50) in experiment [11] was 16.2 µM (active).

On to `c1ccc2c(c1)oc1ccccc12`, for which the molecule was classed as inactive in experiment [1], in experiment [2], in experiment [3], in experiment [4], in [5] and in experiment [6]. The molecule was called inactive in [7], in experiment [8], in [9], in experiment [10], in experiment [11] and in [13]. Moreover, the result in experiment [14], in experiment [15], in [16] and in experiment [17] was inactive.

As to `CCN(CC)N=O`, the call in [18], in [2], in experiment [3], in experiment [4], in experiment [5] and in experiment [6] was inactive. Moreover, the call in [7], in experiment [8], in experiment [11], in experiment [12], in [19] and in [13] was inactive. For the same molecule, the molecule was called inactive in [14], in experiment [15], in experiment [20], in experiment [16] and in experiment [17].

By AC50 is commonly meant the concentration giving half of the maximal activity seen.
